Where “and” joins values, the source holds several entries; their conditions need not be identical. Equal entries are not always repeated. This is part of a sample that, as a whole, favours compounds with a hit. Of some 83,000 tested, about 20% had one in any assay.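 In brief: 96-well plates, 48 h treatment, single concentration, percent growth endpoint.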 Values without a mark were called inactive. Calls of active or inactive are those of the source. Rule for the calls: active = growth percent below 10; inactive = the rest.

The subject of this test is MDA-MB-468 breast. The experiment in a line: NCI-60 one-dose screen, 48 h (100 = growth as untreated, 0 = no growth, -100 = all killed). To be noted: 10 µM unless noted.
As to `COc1cc(-c2n/c(=C\c3c(O)[nH]c4ccccc34)cc3c2=Nc2ccccc2-3)cc(OC)c1OC`, the growth is 5.24% (active).

As for `C#CCNCCN1C(=O)c2ccc3c4c(ccc(c24)C1=O)C(=O)N(CCNCC#C)C3=O`, the growth was 17.1%.

Take `Cc1cc(N2CCN(c3ccnc4cc(Cl)ccc34)CC2)nc(NC2CCCCC2)n1`: the growth was -5.23% (active). As for `C[C@]12CC[C@@H]3c4ccc(O)cc4CC[C@H]3[C@@H]1CC[C@@H]2NS(=O)(=O)c1cccc(Br)c1`, the growth was 53.8%. Regarding `O=C(Oc1cccc(OC(=O)c2ccccc2)c1)c1ccccc1`, the growth was 110% and 101%.

In the case of `CC/C=C\C[C@H](O)C/C=C1/C(=O)C=C[C@@H]1C/C=C\CCCC(=O)N(C)C`, the growth was -67.8% (active). Consider `CN1CCN(c2ccc(C(=O)Nc3cccc(C#Cc4cccc5[nH]nc(N)c45)c3)cc2C(F)(F)F)CC1`, for which the growth was -26.6% (active). For `CCOC(=O)c1coc(C(=O)OCC)c1C(=O)OCC`, the growth is 107%. As for `O=C(C[Si](CC(=O)c1cccc(C(F)(F)F)c1)CC(=O)c1cccc(C(F)(F)F)c1)c1cccc(C(F)(F)F)c1`, the growth was 91%.

For `O=[N+]([O-])c1ccc2c(c1)Cc1cc(F)ccc1-2`, the growth is 53.9%. Consider `CN(C)Cc1ccc(O)c(C(=O)O)c1`, for which the growth is 106%.

In the case of `CN(/C(N)=N/N=C/c1c2ccccc2cc2ccccc12)C1CCCCC1`, the growth is 4.88% (active). The same measure for `CC(O)CN1CCCCC1` (stereo not given): 104%.

On to `COC(=O)c1cccc(NC2=C(Cl)C(=O)C(C)=C(C)C2=O)c1`, for which the growth was -62% (active). Regarding `C#CC[C@@H]1C[C@]2(C)[C@H]3CC[C@@H]4[C@H]5C(C(=C)C)CC[C@]5(C(=O)NCCCCCCCCN)CC[C@@]4(C)[C@]3(C)CC[C@H]2C(C)(C)[C@H]1OC(C)=O` (stereo not given in full), the growth was 105%. With `Cc1nn(-c2ccccc2)c(N2CCOCC2)c1/C=N/N=c1\sc2ccccc2n1C`, the growth was 71.6%. Turning to `O=C(N/N=C/c1cc2ccccc2nc1Cl)c1cc(-c2nc3ccccc3[nH]2)nc2ccccc12`, the growth is 98.5%. To `COc1ccc(Nc2nc3ccc(NC(=O)NC4CCCCC4)cc3[nH]c2=O)cc1` belongs 96%.

As for `O=C1c2ccccc2C(=O)c2c1oc1oc3c(c(=O)c21)c(=O)n(-c1ccccc1)c1ccccc31`, the growth was -27.3% (active). Regarding `C[C@@H]1CC[C@@H]2[C@@H]1[C@H](OC(=O)/C=C/c1ccccc1)[C@]1(C3CCCCC3)C[C@@H](OC(=O)CO)[C@@]2(C)O1`, the growth is 74.1%. For `O=C(O)c1c2c(nc3ccccc13)Cc1ccccc1-2`, the growth is 128% and 89.3%. On to `Cc1ccc(OC(=O)c2ccc(Cl)cc2)cc1`, for which the growth was 105%. On to `COc1ccc(/C=C2\c3cc(OC)c(OC)c(OC)c3CC[C@@H]2O)cc1F`, for which the growth was 13.5%.

With `Nc1ccc(N=Nc2ccccc2)cc1[N+](=O)[O-]`, the growth was -6.35% (active). Turning to `CCOC(=O)C#Cc1c(C(=O)OCC)nnn1[C@@H]1O[C@H](COC(C)=O)[C@@H](OC(C)=O)[C@H]1OC(C)=O`, the growth is 61.5%. Take `NCC(=O)CCC(=O)O`: the growth is 100%. To `Cc1ccc(NC2=CC(=O)C(=O)c3ccccc32)c(C)c1` belongs 14.1%; to `CCOC(=O)CCC[P+](c1ccccc1)(c1ccccc1)c1ccccc1`, 6.56% (active). To `O=C1Cc2cc(CCN3CCN(CCOCCO)CC3)c(Cl)cc2N1Cc1ccc(-c2ccccc2-c2nn[nH]n2)cc1` belongs 82.7%; to `Cc1cc(C)c(-c2c(O)c(Br)c(-c3c(C)cc(C)c(Br)c3C)c(O)c2Br)c(C)c1Br`, 48.9%; to `O=c1[nH]ccc2c(S(=O)(=O)N3CCCNCC3)cccc12`, 15.9%. For the compound `COc1ccccc1OC(=O)Oc1ccccc1OC`, the growth was 106% and 119%. Turning to `N#Cc1cccc(/C=C(/C(=O)c2ccccc2)c2ccccc2)c1`, the growth was 48.9%. With `N#Cc1nc(-c2ccccc2)oc1S(=O)(=O)N1CCN(CCc2ccccn2)CC1`, the growth is 25.7%. On to `C[C@]1(CO)C[C@@H](O)C[C@]2(C)[C@@H]1CC[C@@]13C[C@@H]4[C@@H](C[C@H]12)[C@]4(C)C3`, for which the growth is 113%. On to `CN(C)CCOc1ccc2c(c1)C(=O)/C(=C\c1ncc([N+](=O)[O-])n1C)C2`, for which the growth was -78.5% (active).

Consider `COc1cc(Cn2c(-c3ccccc3)cc3c2-c2oncc2CC3)cc(OC)c1`, for which the growth is -21.4% (active). On to `CCC(CCCN(CC)CCc1ccccc1)OC(=O)c1cc(OC)c(OC)c(OC)c1` (stereo not given), for which the growth was 93.1%. Take `COC(=O)[C@]12CC[C@@H](C)[C@H](C)[C@@H]1C1=CC[C@@H]3[C@@]4(C)C(C=O)=C[C@@](C)(CO)C4=CC[C@@]3(C)[C@]1(C)CC2`: the growth was 20%.

In the case of `O=C(/C=C/c1cn(-c2ccccc2)nc1-c1ccccc1)CCC(=O)NO`, the growth is 101%.

These data come from PubChem BioAssay (NCI).
